Experimental findings from PubChem BioAssay (NCI) are described below.

This is part of a sample that, as a whole, favours compounds with a hit. Of some 83,000 tested, about 20% had one in any assay.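 Compound tested at a single concentration for 48 hours in 96-well plates; a percent growth value below 10 was scored as active.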 Unmarked numbers belong to inactive results. Activity calls are given as the source filed them.

Test in all cases: NCI-60 one-dose screen, 48 h (100 = growth as untreated, 0 = no growth, -100 = all killed)
Common to all, as to conditions: 10 µM unless noted

The subject of experiment [1] is DU-145 prostate.
For experiment [2], the system named is K-562 leukemia.
Experiment [3] deals with MALME-3M melanoma.
Experiment [4] concerns MDA-MB-231 breast.
The test system of experiment [5] is RXF 393 renal.
Experiment [6] deals with SF-268 CNS.
For experiment [7], the system named is SF-295 CNS.
Experiment [8] concerns SF-539 CNS.
The subject of experiment [9] is UACC-257 melanoma.
The subject of experiment [10] is M14 melanoma.
For experiment [11], the system named is HCT-15 colon.
The test system of experiment [12] is HT29 colon.
Experiment [13] concerns SNB-75 CNS.
Experiment [14] has as its system SNB-19 CNS.
Experiment [15] relates to U251 CNS.
Experiment [16] has as its system PC-3 prostate.
Experiment [17] deals with SK-MEL-5 melanoma.
Experiment [18] deals with UACC-62 melanoma.
In experiment [19] the test system is SK-MEL-28 melanoma.
Experiment [20] concerns LOX IMVI melanoma.

As for `NC(=O)/C=C/C(=O)c1c(Cl)cccc1Cl`, the growth in [1] is -75.9% (active); in [2], -19.2% (active); in experiment [3], -68.4% (active); in experiment [4] it was -79.1% (active); in experiment [5], -41.6% (active); in [6], -57.3% (active). Besides, the growth in experiment [7] is 81.9%; in [8] it was -95.4% (active); in [9], -81.7% (active); in experiment [10] it was -96.5% (active); in experiment [11] it was -61.2% (active); in experiment [12], -39.6% (active). Besides, the growth is -99.5% (active) in experiment [13]; 9.41% (active) in [14]; -59.1% (active) in experiment [15]; -96% (active) in experiment [16]; -94.5% (active) in experiment [17]; -71.1% (active) in experiment [18]. The growth in experiment [19] is -99.1% (active).

On to `CCOc1ccc(-c2nc3ccc(-c4nc5ccc(N6CCN(C)CC6)cc5[nH]4)cc3[nH]2)cc1`, for which the growth is -100% (active) in experiment [1]; 24.9% in experiment [2]; -87.8% (active) in experiment [3]; -84.2% (active) in experiment [4]; -86.2% (active) in experiment [5]; -83.9% (active) in [6]. In addition, the growth in experiment [7] is -81.9% (active); in experiment [8], -97.9% (active); in experiment [9], -64.8% (active); in experiment [10], -85.1% (active); in experiment [11], 23.7%; in experiment [12] it was -68.3% (active). Besides, the growth in experiment [13] was -90.2% (active); in [14], -96.2% (active); in experiment [15], -98.1% (active); in [16] it was -47.8% (active); in experiment [17] it was -96.7% (active); in experiment [18], -96.5% (active). For the same molecule, in experiment [19], the growth is -88.6% (active).

As for `CC(C)(C)c1ccc(O)c(C2CCCCC2)c1`, the growth in experiment [1] was 102%; in experiment [2], 89.8%; in experiment [3] it was 115%; in [4], 106%; in experiment [5], 90.9%; in experiment [6], 99.4%. In addition, the growth in [7] is 130%; in experiment [8], 121%; in experiment [9], 86.6%; in [10], 122%; in [11] it was 102%; in experiment [12] it was 87%. Moreover, the growth was 100% in experiment [13]; 122% in experiment [14]; 101% in experiment [15]; 95% in [16]; 96.3% in [17]; 96.7% in experiment [18]. Further, the growth in experiment [19] was 110%.

Regarding `CC1OC2CC(=O)OC2C2=C1C(=O)c1c(O)cccc1C2=O` (stereo not drawn), the growth was -98.3% (active) in experiment [1]; -7.94% (active) in experiment [2]; -77.4% (active) in experiment [3]; -65.9% (active) in [4]; -96.4% (active) in experiment [5]; -92.9% (active) in [6]. For the same molecule, the growth was -8.69% (active) in [7]; -89.5% (active) in [8]; -78.5% (active) in experiment [9]; -87.7% (active) in experiment [10]; -76.6% (active) in experiment [11]; -51.8% (active) in experiment [12]. Besides, the growth is -100% (active) in experiment [13]; 15.9% in experiment [14]; -44.8% (active) in [15]; -100% (active) in experiment [17]; -89.4% (active) in experiment [18]; -91.6% (active) in experiment [20]. For the same molecule, in experiment [19], the growth was -93.5% (active).

For the molecule `CN(C)c1ccc(C(=C2C=CC(=[N+](C)C)C=C2)c2ccc(N(C)C)cc2)cc1` (tested in a mixture with another compound), the growth was -99.4% (active) in [1]; -55.3% (active) in experiment [2]; -62.7% (active) in experiment [3]; -60.9% (active) in [4]; -70.1% (active) in experiment [5]; -92.2% (active) in experiment [6]. Besides, the growth was -45.1% (active) in experiment [7]; -94.2% (active) in experiment [8]; -67.4% (active) in [9]; -63.2% (active) in [10]; -74.7% (active) in experiment [11]; -87.3% (active) in [12]. The growth in experiment [13] was -97.3% (active); in [14], -99.1% (active); in experiment [15], -95.8% (active); in [16], -38% (active); in experiment [17], -99.3% (active); in [18], -64.4% (active). Also, the growth in experiment [19] is -87% (active).

Consider `O=C(Nc1ccc(F)cc1)ON=C1CCCCC1`, for which the growth in [1] is 106% [100 µM]; in experiment [2], 79.6% [100 µM]; in experiment [3], 108% [100 µM]; in [4] it was 101% [100 µM]; in [5], 102% [100 µM]; in [6] it was 96.3% [100 µM]. The growth in experiment [7] was 100% [100 µM]; in experiment [8], 93.5% [100 µM]; in experiment [9], 98.8% [100 µM]; in experiment [10], 111% [100 µM]; in experiment [11], 97% [100 µM]; in [12], 103% [100 µM]. Further, the growth in [13] is 85% [100 µM]; in experiment [14], 94% [100 µM]; in [15], 102% [100 µM]; in experiment [16] it was 89.5% [100 µM]; in experiment [17], 99.6% [100 µM]; in [18], 54.5% [100 µM]. Further, the growth in experiment [19] is 108% [100 µM].

For `N#CC1C(=O)SC2c3ccccc3C(=O)c3ccccc3C12` (stereo not drawn), the growth in [1] was 107%; in [2], 94.9%; in experiment [3], 101%; in experiment [4] it was 98%; in experiment [5], 101%; in [6] it was 101%. The growth is 113% in [7]; 114% in experiment [8]; 101% in [9]; 109% in experiment [10]; 111% in experiment [11]; 97.7% in experiment [12]. Further, the growth is 96.3% in experiment [13]; 99.4% in experiment [14]; 92% in experiment [15]; 82.1% in experiment [16]; 97.2% in experiment [17]; 89.2% in experiment [18]. In addition, in experiment [19], the growth was 112%.
